The supplement of paper PMC10849652
The full data set covers some 8,800 targets. This sample favours those with a hit. About 0.5% of all pairs of compound and target were hits.

Legend:
Experiment in all cases: log2 fold change, soluble protein after heating vs DMSO (PISA); higher = thermal stabilisation; K562 lysate, 10 uM; active = over 0.2 and 3.5 SD of the protein, either way, in both replicates (recomputed)
erlotinib = compound: C#Cc1cccc(Nc2ncnc3cc(OCCOC)c(OCCOC)cc23)c1 [erlotinib]
Summary of the method: (§1)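 K562 pellets were dounce-homogenised in PBS pH 7.4 containing 1 mM MgCl2, and the crude extract, at 1 mg/mL protein, was exposed to 10 μM compound for 30 min. Aliquots were heated for 3 min across 48°C-58°C, pooled, brought to 0.5% NP-40 at 4°C and spun at 21,000xg for 90 min, with the supernatant taken as soluble protein. TMTpro 16plex LC-MS/MS with equalised channel sums quantified that protein. Values are log-two fold changes in thermal stability relative to solvent controls, taken from duplicates.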

[1] = compound: C/C(=N\NC(=O)C1=CC(=CC=C1)S(=O)(=O)N2CCOCC2)/C3=C(C=CC(=C3)Cl)O
Summary of the method: as §1

[2] = compound: C1=CC(=CC=C1C2=NC3=C(N2)C=C(C=C3)C(=O)N)OC4=CC=C(C=C4)Cl
Summary of the method: as §1

[3] = compound: C1=CC2=C(C=CC(=C2)/C=C\3/C(=O)NC(=NCC4=CC=CS4)S3)N=C1
Summary of the method: as §1

[4] = compound: C1=CC2=NC=CN=C2C=C1/C=C/3\C(=O)NC(=O)S3
Summary of the method: as §1

[5] = compound: C1=CC=C(C=C1)C2=NC(=C(N2)C3=CC=NC=C3)C4=CC(=C(C=C4)Cl)O
Summary of the method: as §1

[6] = compound: C1=CC=C2C(=C1)C3=NNC4=CC=CC(=C43)C2=O
Summary of the method: as §1

[7] = compound: C1CCN(C1)C(=O)NC2=CC=CC(=C2)NC3=NC=C(C(=N3)NCCC4=CN=CN4)Br
Summary of the method: as §1

[8] = compound: C1CN(CCC1(CC2=CC=C(C=C2)Cl)N)C3=NC=NC4=C3C=CN4
Summary of the method: as §1

IRAK-1-4 Inhibitor I = compound: C1COCCN1CCN2C3=CC=CC=C3N=C2NC(=O)C4=CC(=CC=C4)[N+](=O)[O-] [IRAK-1-4 Inhibitor I]
Summary of the method: as §1

Measured: log2 fold change

ARL15 (UniProt Q9NXU5)
Chain of UniProt Q9NXU5 (Q9NXU5 whole entry, looked up): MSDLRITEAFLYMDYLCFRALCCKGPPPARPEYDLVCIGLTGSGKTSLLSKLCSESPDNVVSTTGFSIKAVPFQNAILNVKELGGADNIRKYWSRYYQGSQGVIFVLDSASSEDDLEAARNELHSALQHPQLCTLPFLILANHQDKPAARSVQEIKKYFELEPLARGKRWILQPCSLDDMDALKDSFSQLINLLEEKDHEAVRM
inactive: erlotinib -0.035 | [1] 0.004 | [2] -0.009 | [3] 0.011 | [4] 0.079 | [5] -0.033 | [6] 0.005 | [7] 0.004 | [8] -0.031 | IRAK-1-4 Inhibitor I 0.038

APOBEC3C (UniProt Q9NRW3)
inactive: erlotinib 0.054 | [1] 0.058 | [2] -0.029 | [3] 0.066 | [4] 0.056 | [5] -0.017 | [6] 0.015 | [7] 0.031 | [8] -0.003 | IRAK-1-4 Inhibitor I 0.038

ANXA2 isoform 2 (UniProt P07355)
inactive: erlotinib -0.009 | [1] 0.041 | [2] 0.023 | [3] -0.003 | [4] 0.003 | [5] 0.004 | [6] 0.025 | [7] -0.006 | [8] -0.001 | IRAK-1-4 Inhibitor I -0.01

AKR1C2 (UniProt P52895)
inactive: erlotinib 0.03 | [1] -0.167 | [2] 0.005 | [3] 0.015 | [4] 0.006 | [5] 0.013 | [6] -0.046 | [7] -0.033 | [8] 0.006 | IRAK-1-4 Inhibitor I -0.024

ALDH6A1 (UniProt Q02252)
inactive: erlotinib -0.03 | [1] 0.064 | [2] -0.04 | [3] -0.068 | [4] -0.179 | [5] 0.043 | [6] -0.031 | [7] -0.022 | [8] 0.015 | IRAK-1-4 Inhibitor I 0.024

AGTPBP1 (UniProt Q9UPW5)
Chain of UniProt Q9UPW5 (Q9UPW5 whole entry, looked up): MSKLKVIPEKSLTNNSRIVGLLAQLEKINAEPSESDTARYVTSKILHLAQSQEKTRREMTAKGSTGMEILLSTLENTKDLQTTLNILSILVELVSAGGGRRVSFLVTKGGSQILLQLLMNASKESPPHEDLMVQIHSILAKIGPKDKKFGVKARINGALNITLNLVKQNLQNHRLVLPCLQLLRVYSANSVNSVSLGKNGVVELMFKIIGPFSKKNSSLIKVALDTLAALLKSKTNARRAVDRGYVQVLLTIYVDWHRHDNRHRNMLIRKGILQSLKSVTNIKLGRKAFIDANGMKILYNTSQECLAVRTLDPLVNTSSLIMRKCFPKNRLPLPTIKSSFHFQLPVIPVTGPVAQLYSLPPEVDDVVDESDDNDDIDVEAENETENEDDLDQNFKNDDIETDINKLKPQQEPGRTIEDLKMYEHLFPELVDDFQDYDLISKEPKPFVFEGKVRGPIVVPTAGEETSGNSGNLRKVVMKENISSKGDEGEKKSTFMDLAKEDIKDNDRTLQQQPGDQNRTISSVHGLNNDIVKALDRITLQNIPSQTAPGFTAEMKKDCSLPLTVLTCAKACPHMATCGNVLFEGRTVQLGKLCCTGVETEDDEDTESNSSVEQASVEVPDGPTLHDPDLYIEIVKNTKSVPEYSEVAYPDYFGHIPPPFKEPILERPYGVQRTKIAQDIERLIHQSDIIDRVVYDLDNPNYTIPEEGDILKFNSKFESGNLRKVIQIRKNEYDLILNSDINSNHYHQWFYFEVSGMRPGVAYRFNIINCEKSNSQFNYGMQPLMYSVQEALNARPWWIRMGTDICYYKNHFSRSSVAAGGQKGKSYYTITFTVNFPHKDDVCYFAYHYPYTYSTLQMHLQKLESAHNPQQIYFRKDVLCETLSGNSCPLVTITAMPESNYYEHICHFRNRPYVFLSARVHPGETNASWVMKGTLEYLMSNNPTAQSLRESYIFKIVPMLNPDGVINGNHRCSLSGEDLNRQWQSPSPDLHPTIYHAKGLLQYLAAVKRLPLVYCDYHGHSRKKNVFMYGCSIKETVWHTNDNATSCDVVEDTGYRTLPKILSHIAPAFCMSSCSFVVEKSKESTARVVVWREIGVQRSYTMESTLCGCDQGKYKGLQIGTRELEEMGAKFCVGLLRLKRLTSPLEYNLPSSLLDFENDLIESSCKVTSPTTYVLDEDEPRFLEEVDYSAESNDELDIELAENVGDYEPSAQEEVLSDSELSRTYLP
inactive: erlotinib -0.033 | [1] -0.084 | [2] 0.027 | [3] -0.029 | [4] 0.042 | [5] -0.053 | [6] -0.039 | [7] -0.017 | [8] 0.005 | IRAK-1-4 Inhibitor I 0.022

ANP32E (UniProt Q9BTT0)
Chain of UniProt Q9BTT0 (Q9BTT0 whole entry, looked up): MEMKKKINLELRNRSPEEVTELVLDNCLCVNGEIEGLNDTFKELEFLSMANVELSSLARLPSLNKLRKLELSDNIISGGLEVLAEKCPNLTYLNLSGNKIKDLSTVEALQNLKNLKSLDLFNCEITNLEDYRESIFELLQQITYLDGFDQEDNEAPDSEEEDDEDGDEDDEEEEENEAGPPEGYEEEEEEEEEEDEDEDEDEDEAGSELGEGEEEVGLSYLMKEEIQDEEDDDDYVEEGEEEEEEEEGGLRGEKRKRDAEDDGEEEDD
inactive: erlotinib 0.006 | [1] -0.006 | [2] 0.016 | [3] -0.021 | [4] 0.012 | [5] -0.004 | [6] -0.065 | [7] -0.025 | [8] 0.011 | IRAK-1-4 Inhibitor I 0.023

AMPD3 isoform 4 (UniProt Q01432)
inactive: erlotinib 0 | [1] 0.048 | [2] 0.031 | [3] 0.007 | [4] -0.072 | [5] -0.004 | [6] 0.027 | [7] -0.002 | [8] -0.002 | IRAK-1-4 Inhibitor I 0.015

ANXA1 (UniProt P04083)
inactive: erlotinib -0.012 | [1] 0.013 | [2] 0.015 | [3] 0.014 | [4] -0.009 | [5] -0.008 | [6] -0.021 | [7] 0.003 | [8] 0.016 | IRAK-1-4 Inhibitor I -0.013

ABHD11 (UniProt Q8NFV4)
inactive: erlotinib -0.064 | [1] -0.049 | [2] 0.001 | [3] 0.057 | [4] -0.008 | [5] 0.171 | [6] 0.011 | [7] -0.047 | [8] 0.015 | IRAK-1-4 Inhibitor I -0.014

AIMP1 isoform 2 (UniProt Q12904)
inactive: erlotinib 0.044 | [1] 0.013 | [2] -0.028 | [3] 0.001 | [4] -0.03 | [5] 0.021 | [6] -0.025 | [7] -0.02 | [8] 0.02 | IRAK-1-4 Inhibitor I 0.01

ACIN1 (UniProt E7EQT4)
inactive: erlotinib 0.001 | [1] -0.16 | [2] 0 | [3] 0.05 | [4] -0.027 | [5] -0.057 | [6] -0.009 | [7] 0.008 | [8] -0.027 | IRAK-1-4 Inhibitor I 0.012

ANKRD52 (UniProt Q8NB46)
Chain of UniProt Q8NB46 (Q8NB46 whole entry, looked up): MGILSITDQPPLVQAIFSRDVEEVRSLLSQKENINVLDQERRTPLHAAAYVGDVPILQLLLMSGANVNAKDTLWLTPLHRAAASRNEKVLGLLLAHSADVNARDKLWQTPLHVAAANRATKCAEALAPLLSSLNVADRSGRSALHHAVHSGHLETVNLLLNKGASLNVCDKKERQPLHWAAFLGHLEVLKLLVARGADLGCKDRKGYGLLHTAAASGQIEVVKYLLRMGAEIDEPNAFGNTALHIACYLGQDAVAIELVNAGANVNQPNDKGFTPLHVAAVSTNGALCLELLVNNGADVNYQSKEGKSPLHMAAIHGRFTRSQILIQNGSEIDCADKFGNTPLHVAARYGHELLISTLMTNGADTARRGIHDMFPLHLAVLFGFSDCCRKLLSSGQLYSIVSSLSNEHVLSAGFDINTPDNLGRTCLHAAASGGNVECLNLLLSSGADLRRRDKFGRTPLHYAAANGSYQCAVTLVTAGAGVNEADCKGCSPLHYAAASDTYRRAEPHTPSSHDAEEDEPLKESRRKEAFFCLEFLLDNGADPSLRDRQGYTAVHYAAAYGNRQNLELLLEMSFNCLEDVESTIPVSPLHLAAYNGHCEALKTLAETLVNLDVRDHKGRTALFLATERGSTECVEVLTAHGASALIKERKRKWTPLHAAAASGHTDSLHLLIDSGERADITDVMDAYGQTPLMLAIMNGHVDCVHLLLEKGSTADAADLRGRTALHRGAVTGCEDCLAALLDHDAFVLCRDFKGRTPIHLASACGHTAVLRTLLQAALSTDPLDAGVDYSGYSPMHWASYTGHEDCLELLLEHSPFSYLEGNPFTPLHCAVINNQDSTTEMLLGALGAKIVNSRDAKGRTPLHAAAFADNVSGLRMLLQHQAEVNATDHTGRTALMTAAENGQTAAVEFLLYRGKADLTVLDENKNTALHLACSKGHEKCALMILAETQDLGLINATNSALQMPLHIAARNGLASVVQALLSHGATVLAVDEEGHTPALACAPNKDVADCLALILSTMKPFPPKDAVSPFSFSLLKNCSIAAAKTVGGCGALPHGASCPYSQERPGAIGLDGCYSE
inactive: erlotinib 0.056 | [1] -0.288 | [2] 0.026 | [3] -0.011 | [4] 0.021 | [5] 0.013 | [6] -0.092 | [7] 0.008 | [8] 0.072 | IRAK-1-4 Inhibitor I 0.051

ALDH2 (UniProt P05091)
inactive: erlotinib -0.048 | [1] 0.009 | [2] -0.062 | [3] 0.03 | [4] 0.042 | [5] -0.016 | [6] 0.175 | [7] 0.011 | [8] 0.023 | IRAK-1-4 Inhibitor I 0.003

ARHGEF1 (UniProt M0QZR4)
inactive: erlotinib 0.018 | [1] 0.024 | [2] -0.023 | [3] 0.002 | [4] 0.027 | [5] 0.001 | [6] -0.041 | [7] -0.004 | [8] -0.022 | IRAK-1-4 Inhibitor I -0.031

ALG8 (UniProt Q9BVK2)
Chain of UniProt Q9BVK2 (Q9BVK2 whole entry, looked up): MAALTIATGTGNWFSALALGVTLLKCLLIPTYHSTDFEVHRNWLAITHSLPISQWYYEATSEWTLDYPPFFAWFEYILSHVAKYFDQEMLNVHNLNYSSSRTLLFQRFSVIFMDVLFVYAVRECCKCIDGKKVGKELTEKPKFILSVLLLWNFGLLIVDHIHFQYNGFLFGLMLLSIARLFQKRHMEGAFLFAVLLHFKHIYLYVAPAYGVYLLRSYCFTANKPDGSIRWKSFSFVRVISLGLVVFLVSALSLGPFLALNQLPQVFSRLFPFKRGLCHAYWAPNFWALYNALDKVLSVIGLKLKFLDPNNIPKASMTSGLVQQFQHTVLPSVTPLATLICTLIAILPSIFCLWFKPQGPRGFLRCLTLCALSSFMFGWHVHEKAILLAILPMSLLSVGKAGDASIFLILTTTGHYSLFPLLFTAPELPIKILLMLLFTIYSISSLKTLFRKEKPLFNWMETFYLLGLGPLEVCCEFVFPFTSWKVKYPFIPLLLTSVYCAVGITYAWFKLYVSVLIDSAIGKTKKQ
inactive: erlotinib 0.022 | [1] -0.102 | [2] -0.082 | [3] 0.018 | [4] 0.016 | [5] -0.062 | [6] -0.001 | [7] 0.053 | [8] 0.012 | IRAK-1-4 Inhibitor I -0.007

ACAT1 (UniProt P24752)
inactive: erlotinib 0.011 | [1] 0.006 | [2] -0.015 | [3] 0.015 | [4] 0.017 | [5] -0.002 | [6] -0.007 | [7] -0.028 | [8] 0.015 | IRAK-1-4 Inhibitor I 0.017

ANKRD40 (UniProt Q6AI12)
inactive: erlotinib 0.085 | [1] -0.269 | [2] 0.093 | [3] -0.143 | [4] 0.232 | [5] 0.065 | [6] -0.163 | [7] 0.296 | [8] 0.203 | IRAK-1-4 Inhibitor I -0.091

AKR1C3 (UniProt P42330)
active: [5] 0.3
inactive: erlotinib 0.002 | [1] 0.023 | [2] -0.1 | [3] 0.029 | [4] 0.008 | [6] 0.024 | [7] 0.05 | [8] 0.029 | IRAK-1-4 Inhibitor I -0.017

ANKRD54 (UniProt Q6NXT1)
inactive: erlotinib -0.005 | [1] 0.01 | [2] 0.122 | [3] -0.036 | [4] 0.025 | [5] 0.037 | [6] 0.02 | [7] 0.008 | [8] -0.035 | IRAK-1-4 Inhibitor I 0.003

AHCYL1 (UniProt O43865)
Chain of UniProt O43865 (O43865 whole entry, looked up): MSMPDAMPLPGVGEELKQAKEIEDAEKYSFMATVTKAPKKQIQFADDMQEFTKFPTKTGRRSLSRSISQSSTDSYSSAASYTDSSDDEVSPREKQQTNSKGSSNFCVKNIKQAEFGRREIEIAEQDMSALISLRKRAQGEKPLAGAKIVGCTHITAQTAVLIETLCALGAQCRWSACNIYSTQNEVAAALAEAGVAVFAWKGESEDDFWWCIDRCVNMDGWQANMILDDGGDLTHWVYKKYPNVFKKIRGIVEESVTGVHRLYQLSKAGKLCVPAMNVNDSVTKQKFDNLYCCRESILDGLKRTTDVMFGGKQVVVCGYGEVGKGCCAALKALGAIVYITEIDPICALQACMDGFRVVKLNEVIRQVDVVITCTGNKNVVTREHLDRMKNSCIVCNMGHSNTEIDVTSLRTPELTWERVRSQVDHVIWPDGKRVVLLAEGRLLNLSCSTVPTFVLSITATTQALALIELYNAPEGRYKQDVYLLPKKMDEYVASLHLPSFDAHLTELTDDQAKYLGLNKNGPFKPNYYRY
inactive: erlotinib -0.015 | [1] 0.018 | [2] -0.034 | [3] -0.009 | [4] -0.006 | [5] 0.008 | [6] -0.073 | [7] -0.024 | [8] 0.009 | IRAK-1-4 Inhibitor I 0.007

ALDH18A1 (UniProt P54886)
inactive: erlotinib 0.029 | [1] -0.039 | [2] -0.017 | [3] 0.02 | [4] -0.015 | [5] -0.016 | [6] -0.025 | [7] -0.022 | [8] 0.001 | IRAK-1-4 Inhibitor I -0.006

AK1 (UniProt P00568)
Chain of UniProt P00568 (P00568 whole entry, looked up): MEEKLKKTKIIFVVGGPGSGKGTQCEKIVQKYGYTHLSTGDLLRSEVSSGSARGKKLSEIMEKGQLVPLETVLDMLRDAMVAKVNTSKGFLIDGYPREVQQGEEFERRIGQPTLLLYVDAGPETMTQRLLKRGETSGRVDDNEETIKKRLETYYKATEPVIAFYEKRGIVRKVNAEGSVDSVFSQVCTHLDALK
inactive: erlotinib -0.023 | [1] 0.002 | [2] 0.014 | [3] -0.036 | [4] 0.002 | [5] -0.004 | [6] 0.047 | [7] 0.067 | [8] -0.003 | IRAK-1-4 Inhibitor I -0.002

AMD1 (UniProt P17707)
Chain of UniProt P17707 (P17707 whole entry, looked up): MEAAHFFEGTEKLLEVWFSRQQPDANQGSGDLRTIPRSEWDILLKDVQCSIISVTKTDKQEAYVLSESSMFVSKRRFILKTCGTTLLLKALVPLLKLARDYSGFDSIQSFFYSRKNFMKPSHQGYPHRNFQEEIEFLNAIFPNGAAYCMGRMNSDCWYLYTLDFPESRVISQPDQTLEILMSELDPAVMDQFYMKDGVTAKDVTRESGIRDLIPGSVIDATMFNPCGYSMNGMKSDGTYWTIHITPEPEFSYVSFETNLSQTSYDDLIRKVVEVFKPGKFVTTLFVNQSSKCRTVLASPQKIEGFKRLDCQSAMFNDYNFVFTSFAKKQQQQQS
inactive: erlotinib 0.019 | [1] 0.011 | [2] -0.091 | [3] -0.075 | [4] 0.055 | [5] 0.061 | [6] 0.011 | [7] 0.114 | [8] -0.156 | IRAK-1-4 Inhibitor I -0.036

ACSL1 (UniProt P33121)
inactive: erlotinib 0.02 | [1] -0.104 | [2] -0.153 | [3] 0.086 | [4] 0.051 | [5] 0.025 | [6] -0.04 | [7] 0.009 | [8] 0.012 | IRAK-1-4 Inhibitor I 0.022

AK4 (UniProt P27144)
Chain of UniProt P27144 (P27144 whole entry, looked up): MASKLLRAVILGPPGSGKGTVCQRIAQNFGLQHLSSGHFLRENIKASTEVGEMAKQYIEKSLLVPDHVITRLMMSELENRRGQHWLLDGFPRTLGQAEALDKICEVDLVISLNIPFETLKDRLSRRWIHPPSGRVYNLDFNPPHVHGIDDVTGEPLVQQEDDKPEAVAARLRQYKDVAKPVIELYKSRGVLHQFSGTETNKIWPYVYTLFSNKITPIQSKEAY
inactive: erlotinib -0.024 | [1] 0.024 | [2] -0.024 | [3] -0.01 | [4] -0.01 | [5] 0.015 | [6] 0.015 | [7] 0.036 | [8] 0.02 | IRAK-1-4 Inhibitor I -0.002

ARFGAP1 (UniProt Q8N6T3)
inactive: erlotinib -0.028 | [1] -0.209 | [2] -0.025 | [3] 0.005 | [4] 0.029 | [5] -0.039 | [6] -0.025 | [7] -0.018 | [8] 0.002 | IRAK-1-4 Inhibitor I 0.038

AIFM2 (UniProt Q9BRQ8)
Chain of UniProt Q9BRQ8 (Q9BRQ8 whole entry, looked up): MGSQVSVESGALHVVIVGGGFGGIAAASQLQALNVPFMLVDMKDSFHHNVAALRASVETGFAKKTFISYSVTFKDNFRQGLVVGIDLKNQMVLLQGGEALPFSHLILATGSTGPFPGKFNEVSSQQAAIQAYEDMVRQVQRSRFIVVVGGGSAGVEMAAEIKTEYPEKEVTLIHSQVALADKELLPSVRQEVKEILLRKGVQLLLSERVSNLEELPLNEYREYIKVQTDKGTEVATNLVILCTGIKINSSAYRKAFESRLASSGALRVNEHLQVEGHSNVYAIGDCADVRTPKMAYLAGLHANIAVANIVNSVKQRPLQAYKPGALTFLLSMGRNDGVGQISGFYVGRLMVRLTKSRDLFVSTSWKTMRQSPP
inactive: erlotinib -0.094 | [1] 0 | [2] 0.224 | [3] 0.071 | [4] -0.117 | [5] 0.117 | [6] 0.068 | [7] -0.025 | [8] 0.018 | IRAK-1-4 Inhibitor I -0.01
